# Results from PubChem BioAssay (NCATS).
# Several values for one entry are separate records, joined by “and”; a condition that tells them apart may be missing. Equal entries are not always repeated. Results filed as inconclusive are left out. Activity calls are given as the source filed them. Calls come from the whole dose curve; as a rule, active = well fitted activation curve with a large enough effect; inconclusive = small, poorly fitted or top-dose-only effect; inactive = no such curve, though single readings can be large or run the other way. Residues, ends and D or L forms follow the SMILES beside them.
# Target: Cellular tumor antigen p53 (Homo sapiens) (UniProt P04637)
# Assay: Primary qHTS for small molecule compounds that upregulate eGFP-tagged delta133p53alpha (in N-terminal) cells. (AID 2060322); note: nearly all actives have a fitted effect of over 75% in size;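 for activation: cells pre-induced with doxycycline then dosed without doxycycline; series mostly up to about 56 µM; 0% = DMSO vehicle and 100% = reference activator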
# Conditions: NCI-H358 eGFP-delta133p53alpha fluorescence, 24 h; activation: hits give high values
# Method in brief: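 NCI-H358 cells pre-induced 24 h with 10 ng/ml doxycycline for eGFP-delta133p53alpha, plated dox-free and exposed 24 h at 37C to titrated compounds. Fixed, Hoechst-stained; gated GFP peak intensity by laser scanning cytometry, normalized to DMSO (0%) and 57.5 uM 5-azacytidine (100%).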
# Potency is the fitted concentration of half-maximal effect.
# Cellular tumor antigen p53 (Homo sapiens), sequence (P04637 whole entry, looked up): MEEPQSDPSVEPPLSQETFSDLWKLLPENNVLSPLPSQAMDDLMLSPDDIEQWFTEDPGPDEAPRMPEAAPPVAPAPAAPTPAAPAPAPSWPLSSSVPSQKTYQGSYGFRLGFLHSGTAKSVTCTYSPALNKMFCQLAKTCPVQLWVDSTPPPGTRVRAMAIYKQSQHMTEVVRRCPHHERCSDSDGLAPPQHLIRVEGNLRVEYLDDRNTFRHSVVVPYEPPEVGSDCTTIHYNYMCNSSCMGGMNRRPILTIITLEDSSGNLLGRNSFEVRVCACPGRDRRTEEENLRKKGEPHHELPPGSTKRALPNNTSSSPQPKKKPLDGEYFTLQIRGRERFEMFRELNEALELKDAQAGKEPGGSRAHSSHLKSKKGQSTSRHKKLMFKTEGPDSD
SMILES,activation,Potency
Fc1ccc(C(c2ccc(F)cc2)N2CCNCC2)cc1,-8.47% (inactive),
C[C@H]1O[C@@H](n2cc(F)c(=O)[nH]c2=O)[C@H](O)[C@H]1O,0.294% (inactive),
O=C1NC(=O)C(=Cc2cccc(C(F)(F)F)c2)S1,2.49% (inactive),
CC(C)c1cc2c(c(O)c1O)[C@@]13CCCC(C)(C)[C@@H]1[C@H](OC3=O)C2=O,0% (inactive),
CC(=O)N[C@@H](CO)C(=O)N[C@@H](CC(=O)O)C(=O)N[C@@H](CCCCN)C(=O)N1CCC[C@H]1C(=O)O (Ac-SDKP-OH),-24.3% (inactive),
COc1cc2c(cc1OC)[C@@H]1Cc3ccc(OC)c(OC)c3CN1CC2,19.3% (inactive),
CCN(CC)C(=O)N1CCN(C)CC1,-2.51% (inactive),
O=C(Nc1ccc(Oc2ccc(Cl)cc2)c(Cl)c1)c1cc(I)cc(I)c1O,-20.9% (inactive),
CC1(C)[C@H]2CC[C@]3(C)[C@@H](C(=O)C=C4[C@@H]5C[C@@](C)(C(=O)O)CC[C@]5(C)CC[C@]43C)[C@@]2(C)CC[C@@H]1O,3.97% (inactive),
O=C(O)/C=C\C(=O)O,-25.4% (inactive),
CN1CCN(C2=Nc3cc(F)ccc3Cc3ccccc32)CC1,-11.9% (inactive),
Cc1cc(NC(=O)C2=C(O)c3ccccc3S(=O)(=O)N2C)no1,-0.837% (inactive),
CS(=O)(=O)c1ccc([C@@H](O)[C@@H](CO)NC(=O)C(Cl)Cl)cc1,15.3% (inactive) and 17.8% (inactive),
CN=C(N)NC(=O)Nc1c(C)cccc1C,5.86% (inactive),
Nc1c2c(nc3c1CCC3)CCCC2,-11.7% (inactive),
CNC(=O)c1c(I)c(NC(=O)CCCCC(=O)Nc2c(I)c(C(=O)O)c(I)c(C(=O)NC)c2I)c(I)c(C(=O)O)c1I,-10% (inactive),
Cc1c(-c2cccc3c(CCCOc4cccc5ccccc45)c(C(=O)O)n(Cc4cccnc4)c23)c(COc2ccc(N3CCN([S+](=O)([O-])N(C)C)CC3)cc2)nn1C,-39.2% (inactive),
C/C=C1/[C@H](O[C@@H]2O[C@H](CO)[C@@H](O)[C@H](O)[C@H]2O)OC=C(C(=O)OC)[C@H]1CC(=O)O[C@@H]1O[C@H](CO)[C@@H](O)[C@H](O)[C@H]1O,-32.8% (inactive),
CCCCCCCCCCCCCCCC[N+](C)(C)CCN(Cc1ccc(OC)cc1)c1ncccn1,,34.7 µM (active)
CCN1/C(=C/C=C/c2sc3ccccc3[n+]2CC)Sc2ccccc21,,16.9 µM (active)
CCCCCCCCCCCCCCCC(=O)OC(C)C,-15.3% (inactive),
Nc1ncnc2c1ncn2Cc1c(F)cccc1Cl,-17.6% (inactive),
C1=CC2C3C=CC(C3)C2C1 (centres undefined),16.4% (inactive),
Cc1ccc(Cl)c(OCC(O)CNC(C)(C)C)c1 (centres undefined),-2.51% (inactive),
